Laboratory results as given in PubChem BioAssay (NCI).
Compounds without any hit were thinned out: in the full panel of roughly 79,000, 15% have a hit. A number with no mark means an inactive call. Activity calls are given as the source filed them. Cut-off read from the data, not from the text of the source: active = growth inhibition above about 70%; inactive = the rest.

Columns and labels:
[1] = NCI Yeast Anticancer Drug Screen. Data for the rad50 strain (AID 155);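 note: 0% = growth of vehicle-only cultures of the same strain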; conditions: S. cerevisiae rad50 strain growth inhibition; at 50.0 µM; hits give high values
Procedure, shortened: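 Yeast carrying a defined DNA repair defect were exposed to test compounds, and growth was compared with vehicle-treated controls to give percent inhibition.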

[2] = NCI Yeast Anticancer Drug Screen. Data for the mec2-1 strain (AID 157); conditions: S. cerevisiae mec2-1 strain, at 50.0 µM, hits give high values
Procedure, shortened: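 Each compound was tested on mec2-1 yeast, a strain altered in DNA damage repair or cell cycle control. Growth inhibition is reported relative to vehicle.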

[3] = NCI Yeast Anticancer Drug Screen. Data for the sgs1 mgt1 strain (AID 161);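 note: 0% = growth of cultures given vehicle only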; conditions: S. cerevisiae sgs1 mgt1 strain, at 50.0 µM, hits give high values
Procedure, shortened: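 Read-out: growth inhibition vs vehicle controls. Cells: mutant yeast strain deficient in DNA damage repair.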

[4] = NCI Yeast Anticancer Drug Screen. Data for the cln2 rad14 strain (AID 165);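 note: 0% = growth equal to vehicle treated cultures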; conditions: S. cerevisiae cln2 rad14 strain, at 50.0 µM, hits give high values
Procedure, shortened: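 Test compounds were added to cln2 rad14 yeast cultures; inhibition of growth was then determined by comparison with vehicle treatment.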

[5] = NCI Yeast Anticancer Drug Screen. Data for the bub3 strain (AID 167); conditions: S. cerevisiae bub3 mutant strain, at 50.0 µM, hits give high values
Procedure, shortened: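 Compounds were applied to a genetically altered yeast strain carrying a cell-cycle control defect. Growth inhibition was scored against vehicle-treated controls.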

[6] = NCI Yeast Anticancer Drug Screen. Data for the mlh1 rad18 strain (AID 175); conditions: S. cerevisiae mlh1 rad18 strain growth inhibition; at 50.0 µM; hits give high values
Procedure, shortened: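 Inhibition values reflect reduced growth of mutant yeast versus vehicle-treated controls following compound exposure; the mutations affect DNA damage repair.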

| SMILES | growth inhibition [1] | growth inhibition [2] | growth inhibition [3] | growth inhibition [4] | growth inhibition [5] | growth inhibition [6] |
| --- | --- | --- | --- | --- | --- | --- |
| Nc1nc(N)c2cc(N3CCCC3c3ccc(Cl)cc3)ccc2n1 (configuration not stated) | 90.8% (active) | 92.5% (active) | 91.5% (active) | 90.5% (active) | 91.6% (active) | 91% (active) |
| CCC(=O)OCC[N+](C)(C)C | -29.2% | -37.6% | -22.9% | -4.25% | -38.5% | -20.9% |
| CCN1CCCC(Nc2nc(Nc3cc(Cl)cc(Cl)c3)nc3ccc(Cl)cc23)C1 (configuration not stated) | 97.3% (active) | 97.1% (active) | 97.5% (active) | 95.5% (active) | 96.8% (active) | 95.8% (active) |
| COc1ccc(/C=C2\N=C(c3ccc(Cl)cc3)OC2=O)cc1Br | 10.2% | -2.15% | 21.5% | 5% | 12.8% | 17.3% |
| COc1ccc(C2N3CCCCC3[C@@H]3c4[nH]c5ccccc5c4CCN23)c(OC)c1 (some centres not stated) | -30.2% | -24.4% | -26.6% | 6.1% | -5.3% | -9.65% |
| CC(=O)C(C(c1ccccc1)N1CCOCC1)N1CCOCC1 (configuration not stated) | 12.1% | -0.8% | -24% | 1.15% | -23.2% | 6.25% |
| C/C(Nc1ccc(F)cc1)=C1/CCOC1=O | 9.8% | -17.9% | -1.5% | -43.5% | 13.8% | -11.5% |
| CCOC(=O)C(NC(=O)c1ccccc1)(N1CCN(c2cc3c(cc2F)c(=O)c(C(=O)O)cn3CC)CC1)C(F)(F)F (configuration not stated) | -29.4% | -34.4% | -3.3% | -18.4% | -14.2% | -20.8% |
| CCc1ccccc1NC(=O)C1=C(C)NC(C)=C(C(=O)Nc2ccccc2CC)C1c1ccc2c(c1)OCO2 | -9.35% | 3.6% | -2.4% | -7.8% | -0.75% | -4% |
| CN=C1NC(C)(C)C2CCC(C)(CC2)S1 | 8.35% | 14.9% | -4.3% | -71.3% | 2.85% | 14.7% |
| CC(=O)NC1C(OC2C(CO)OC(OCC3OC(n4ccc(N)nc4=O)C(O)C3O)C(NC(C)=O)C2O)OC(CO)C(O)C1O (configuration not stated) | 31.9% | 48.4% | 2.1% | -16.2% | -3.45% | 89.2% (active) |
| COc1ccc([N+](=O)[O-])c2ncncc12 | -14.4% | -12% | 0.8% | 6.6% | -10.9% | 20.6% |
| Cc1nc2ccc(S(=O)(=O)Nc3ccc(Cl)cc3)cc2c(=O)n1NC(=O)CNc1ccc(Cl)cc1 | 33.3% | 22.4% | 42.2% | 15.6% | 19.9% | 24.2% |
| COC(=O)CCSSCCC(=O)OC | 2.15% | -13.1% | -1.6% | -6.15% | -21.4% | 24.9% |
| Cc1cccc(C)c1NC(=O)Nc1cccc(Cl)c1 | 6.3% | 15.6% | 7.7% | -0.5% | 11% | -0.8% |
| COc1cc(C2C(Cl)C(=O)N2n2cnc3ccccc3c2=O)ccc1O (configuration not stated) | -22.7% | 3.3% | -11.2% | 12.8% | -10.2% | -11.8% |
| CCN(CC)CCNc1c(C)cccc1Cl | -2.9% | 3.5% | -7.1% | -26.2% | 1% | -1.5% |
| CC1C(c2ccccc2O)c2cc3c(cc2OC1N1CCCC1)OCO3 (configuration not stated) | 45.9% | 38.8% | 58.5% | 59.6% | 47.4% | 58.3% |
| COC(=O)/C(=N\NC(N)=O)C(C#N)c1ccccc1 (configuration not stated) | -12.5% | -1.85% | -5.75% | -29.9% | 6.7% | -4.8% |
| COc1cc(/C=N\NS(=O)(=O)c2ccc(N)cc2)ccc1O | 10.1% | -18.3% | 5.05% | 9.55% | -24.8% | 17.1% |
| CC(C)=CC(C)(O)c1nc2ccccc2s1 (configuration not stated) | -2.75% | 21.7% | 7.25% | -6.95% | 1.1% | 5.2% |

| SMILES | growth inhibition [1] | growth inhibition [2] | growth inhibition [3] | growth inhibition [4] | growth inhibition [5] | growth inhibition [6] |
| --- | --- | --- | --- | --- | --- | --- |
| CCN(CC)C(=O)c1ccc[n+](CCC(N)=O)c1 | -1.05% | -17.8% | -3% | 14.8% | -8.5% | 6.6% |
| Nc1nc(N)c(N=O)c(N)n1 | -10.9% | -8.85% | 0.6% | 21% | 3.5% | 15.2% |
| CNc1nc(N(C)C)nc(N(C)C)n1 | 25.2% | 16.9% | 15.6% | 28.9% | 26.8% | 26.6% |
| Nc1ccccc1NC(=O)C(F)(F)F | -2.45% | -5.4% | 3.3% | -8.4% | -8.75% | 1.15% |
| O=[N+]([O-])c1ccc(C2=NOC3COC4C=CC=CC4OCC23)cc1 (configuration not stated) | -3.4% | -29.7% | 11.1% | -2.55% | 5.95% | -7.5% |
| COc1ccc(-c2nc3ccccc3[nH]2)cc1 | 16.4% | -2.7% | 1.7% | -4% | -21.5% | -3.1% |
| CC/C=C(\CCC)C(C#N)(CC)C(=O)OCC (configuration not stated) | 9.1% | -33.6% | -21.2% | -7.6% | -24.6% | -9.55% |
| COc1ccc2c(c1)OC(C)(C)C(c1ccccc1)=C2c1ccc(OCCN2CCCC2)cc1 | 99.6% (active) | 99.8% (active) | 99.9% (active) | 99.3% (active) | 99.3% (active) | 99.7% (active) |
| CCOC(=O)c1cc2nc3ccccn3c(=O)c2cc1N | -1.15% | -17.5% | 0.85% | -36.3% | -9.3% | -8.45% |
| Cc1c(O)c(=O)ccn1C1OC(CO)C(O)C1O (configuration not stated) | 16.5% | 22.9% | 25.5% | -2.9% | 15.8% | 26% |
| O=C(Nc1cccc(F)c1)Sc1ccc(Cl)cc1 | 55% | 53.9% | 56.1% | 34% | 56.4% | 41% |
| Cc1cc(OCC(=O)O)c(C)cc1Cl | -21.6% | -17.1% | -12.5% | -0.25% | -7.5% | -13.6% |
| Nc1nc(SCC(=O)O)nc(N)c1N=Nc1ccc(S(=O)(=O)NC(=O)c2ccccc2)cc1 | 7.3% | 5.75% | -7.4% | -0.3% | 0.1% | 15.6% |
| O=C(N/N=C/c1cccc(C(F)(F)F)c1)c1ccncc1 | 12.8% | 6.7% | 11.1% | -15.7% | 8.05% | 5.85% |
| COc1ccc(Cc2ccc3c(c2)OCO3)cc1C | -12.1% | -14.2% | 9.7% | -9.55% | 6.45% | -3.95% |
| Cc1onc(-c2c(Cl)cccc2Cl)c1C(=O)Nc1ccc(Cl)c(Cl)c1Cl | -12.4% | -14.7% | -3.2% | 12.1% | 2.25% | -8.25% |
| N#CCCCO | -1.25% | 11.6% | 7.45% | -4.55% | 0.3% | -11.8% |
| CCN(CCNc1cc(OC)cc2cccnc12)c1ccccc1 | 59.9% | 20.7% | 48.4% | 23.2% | 47% | 68.2% |
| O[C@@H]1C=C(c2ccccc2)[C@H](c2ccccc2)C1 | -3% | 9.6% | 9.65% | -7.9% | -19.8% | -1.15% |
| O=C1c2ccccc2C(=O)c2c(O)cc([N+](=O)[O-])cc21 | 18.2% | 3.05% | 11.7% | 6.05% | 14.2% | -1.5% |
| CCOCC(C)(CO)CC(C)CO (configuration not stated) | -10.2% | 1.35% | -5.6% | -6.6% | -4.55% | 4% |
